USP30 inh = inhibitors of human USP30 deubiquitinase. inhibition, % at 25 µM. purified USP30, Ub-rhodamine cleavage fluorescence. Ubiquitin carboxyl-terminal hydrolase 30 (Homo sapiens), Q70CQ3. AID 1645860, 2021. 5.3% of 47,000 active
USP28 inh = inhibitors of human USP28 deubiquitinase; purified USP28, Ub-rhodamine cleavage fluorescence, 30 min; Ubiquitin carboxyl-terminal hydrolase 28 (Homo sapiens), Q96RU2; AID 1645857, 2021; inhibition, % at 25 µM; 3% of 47,000 active
Target sequence (Q96RU2 whole entry, looked up): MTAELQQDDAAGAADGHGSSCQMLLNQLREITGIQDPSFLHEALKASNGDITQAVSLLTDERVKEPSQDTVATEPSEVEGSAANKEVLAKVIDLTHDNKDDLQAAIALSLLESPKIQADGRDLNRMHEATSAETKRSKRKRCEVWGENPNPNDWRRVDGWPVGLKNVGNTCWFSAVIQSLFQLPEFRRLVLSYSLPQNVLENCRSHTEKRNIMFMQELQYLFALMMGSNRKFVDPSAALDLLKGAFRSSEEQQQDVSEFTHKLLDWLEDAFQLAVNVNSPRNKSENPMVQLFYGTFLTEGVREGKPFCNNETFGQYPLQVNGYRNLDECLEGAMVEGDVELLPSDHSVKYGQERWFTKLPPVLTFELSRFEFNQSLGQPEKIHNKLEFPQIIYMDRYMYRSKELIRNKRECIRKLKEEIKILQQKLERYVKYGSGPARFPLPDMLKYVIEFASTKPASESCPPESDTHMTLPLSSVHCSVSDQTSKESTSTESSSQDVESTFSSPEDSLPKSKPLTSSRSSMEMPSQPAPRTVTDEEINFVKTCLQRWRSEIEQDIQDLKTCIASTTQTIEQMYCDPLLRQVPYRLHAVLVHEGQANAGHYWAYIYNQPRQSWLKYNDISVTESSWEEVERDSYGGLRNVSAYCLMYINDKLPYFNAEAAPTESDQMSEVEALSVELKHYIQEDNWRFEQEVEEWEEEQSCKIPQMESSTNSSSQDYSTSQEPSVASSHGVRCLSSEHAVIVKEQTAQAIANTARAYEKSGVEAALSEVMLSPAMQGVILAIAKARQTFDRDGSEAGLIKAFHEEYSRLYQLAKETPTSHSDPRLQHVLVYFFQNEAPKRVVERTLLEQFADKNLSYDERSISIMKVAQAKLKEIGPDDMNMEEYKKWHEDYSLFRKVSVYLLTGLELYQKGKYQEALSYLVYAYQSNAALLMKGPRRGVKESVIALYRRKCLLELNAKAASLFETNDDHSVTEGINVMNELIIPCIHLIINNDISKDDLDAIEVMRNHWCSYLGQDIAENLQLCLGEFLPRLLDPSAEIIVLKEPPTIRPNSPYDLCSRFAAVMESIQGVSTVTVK
OTUD3 inh = inhibitors of human OTUD3 deubiquitinase; inhibition, % at 25 µM; OTU domain-containing protein 3 (Homo sapiens), Q5T2D3; AID 1645858, 2021; purified OTUD3, Ub-rhodamine fluorescence, 2 h; 0.7% of 47,000 active
USP17 block = inhibitors of human USP17 deubiquitinase; Ubiquitin carboxyl-terminal hydrolase 17-like protein 5 (Homo sapiens), A8MUK1; purified USP17, Ub-rhodamine cleavage fluorescence, 3 h; inhibition, % at 50 µM; 6.5% of 47,000 active
Large screens that a line does not name were inactive. Rows were chosen to be rich in hits. Some 11% of all compounds tested hit in one or more screens of this group. Rule as the data show it: active = inhibition above about 30%; inactive = the rest.

Cc1ccc2c(c1)c1ncn(Cc3nc(C)no3)c(=O)c1n2CC(=O)NCc1ccccc1	USP30 inh 87, USP28 inh 58, USP17 block 72
CC(C(=O)NCCc1ccccc1)n1nc(-c2ccccc2)c2cc(Cl)ccc21 (stereo not drawn)	USP30 inh 55, OTUD3 inh 34, USP17 block 48
O=C(CSc1ccc2ccccc2c1)Nc1ccc2c(c1)OCCCO2	none
Cc1ccc(NC(=O)c2cc(-c3ccncc3)n[nH]2)c(C)c1	none
O=c1cc(-c2ccc(O)c(O)c2)oc2cc(O)cc(O)c12	USP30 inh 101, USP28 inh 99, OTUD3 inh 101, USP17 block 99
Cc1ccc(-c2nc(NC(=O)COc3ccc(Cl)cc3)no2)cc1	USP28 inh 89, USP17 block 93
CC1=NOC(CNC(=O)Nc2ccc(C)c(F)c2)C1 (stereo not drawn)	none
CCCCNc1ncnc2c1sc1nc(CCC)c3c(c12)CCC3	USP17 block 54 (no result: USP30 inh, USP28 inh)
O=C(Nc1ccc2c(c1)OCO2)[C@H]1C[C@@H]2CN(Cc3cccnc3)C[C@H]1O2	none
N#Cc1cccc(C(=O)N2CC[C@H]3CO[C@H](CN4CCCC4)[C@H]3C2)c1	none
CCOc1ccc(C(=O)Nc2cccc(-c3nc4ccccc4o3)c2)cc1Br	none
NCc1ccc([C@@H]2CN(C(=O)c3ccc4ncccc4c3)C[C@H]2c2ccn[nH]2)cc1	USP17 block 68 (no result: USP30 inh, USP28 inh)
O=C(NCc1ccco1)c1ccc(Cn2c(=O)c3sccc3n(Cc3cc(=O)n4ccccc4n3)c2=O)cc1	USP30 inh 40, USP28 inh 50, USP17 block 70
COCCn1c(SC(C(=O)Nc2cc(C)ccc2OC)c2ccccc2)nnc1-c1ccc(Cl)cc1 (stereo not drawn)	none
O=C(COc1ccc(C(=O)c2ccccc2)cc1)Nc1ccc2c(c1)OCO2	none
COc1ccc(NC(=O)c2cc(-c3ccco3)on2)c(OC)c1	none
COc1ccc(C)cc1NC(=O)C(Sc1nnc(C2CC2)n1Cc1ccccc1)c1ccccc1 (stereo not drawn)	USP30 inh 37, USP28 inh 30
O=C(Nc1nnc2n1CCCS2)c1cccc(Cl)c1	USP28 inh 59
Cc1cc(C)n2ncc(C(=O)NC(C)CCc3ccccc3)c2n1 (stereo not drawn)	none
COc1ccc(CSc2nc3ccncc3[nH]2)cc1	none (no result: USP30 inh, USP28 inh)
CCOc1ccc2c(c1)c(=O)c(C(=O)c1ccc(C)cc1)cn2CC(=O)Nc1ccc(OC)c(OC)c1	USP30 inh 70.4, USP28 inh 40.2, OTUD3 inh 35.7, USP17 block 36.2
COc1cc(C)c(NC(=O)c2cc(-c3ccccc3)c(N3CCOCC3)s2)cc1OC	USP17 block 59
c1ccc(CSc2ccc3nnc(-c4ccccn4)n3n2)cc1	USP30 inh 35.7, USP28 inh 33.5
Cc1ccc2nc(N3C(=O)c4oc5ccccc5c(=O)c4C3c3ccc(C)o3)sc2c1 (stereo not drawn)	USP30 inh 41, USP17 block 40
Cc1ccccc1-c1noc(-c2cn(Cc3ccc(NC(=O)Cc4ccccc4)cc3)cn2)n1	USP30 inh 69, USP28 inh 37, USP17 block 60
COc1cc(-c2cc(C(=O)Nc3cc(C)[nH]n3)c3ccccc3n2)cc(OC)c1OC	USP30 inh 51, USP17 block 39
COc1ccc(OC)c(C2C3CCCCC3(O)CCN2CC(=O)Nc2ccccc2)c1 (stereo not drawn)	none
Cc1n[nH]c(C)c1N1C(=O)c2cccc3c(N4CCOCC4)ccc(c23)C1=O	none
COc1ccc(S(=O)(=O)Nc2c(C)c(C)cc3c2nc(C)n3Cc2cccc(C)c2)cc1	USP30 inh 32.6
COc1cc(O)c2c(O)c3c(cc2c1)CC(C)OC3=O (stereo not drawn)	USP28 inh 64, OTUD3 inh 53, USP17 block 75
Cc1nc(SC(C)C(=O)Nc2ccccc2)c2sc3nc4c(cc3c2n1)COC(C)(C)C4 (stereo not drawn)	none
Cc1cccc(C(=O)Nc2ccc(N3CCCCC3)c(NC(=O)Nc3ccccc3Cl)c2)c1	none
COc1ccccc1-c1nc2c3cnn(-c4ccc(C)cc4)c3ncn2n1	none
CN1C(=O)C2CCCCN2c2ccc(C(=O)NCCCN3CCCC3)cc21 (stereo not drawn)	none
COc1cccc(-n2nnc(C(=O)Nc3ccc(Cl)cc3)c2C)c1	none
Cc1c(-c2ccccc2)sc(NC(=O)c2cnccn2)c1C(=O)N1CCOCC1	none
O=c1c2nnn(Cc3cccc(Cl)c3)c2ncn1Cc1nc(-c2ccc(F)cc2)no1	none
COc1ccc(-n2nnnc2CN2CCN(S(=O)(=O)c3ccc(Cl)cc3)CC2)cc1	USP30 inh 47, USP17 block 40
COc1cccc(-n2ccc(=O)c(-c3nc(-c4cccc(C)c4)no3)n2)c1	none
CN1CC(c2nc3ccccc3n2CCCOc2ccc(Cl)cc2)CC1=O (stereo not drawn)	none
c1ccc2c(-c3nnc(C4CC4)o3)nnc(NCCCN3CCCC3)c2c1	USP17 block 40
COC1C(O)=C2C(=O)O/C(C)=C/C=C/C=C/C=C/CC(c3ccccc3)NC(=O)/C=C/C=C/C=C\C=C\C2(C)C1O (stereo not drawn)	USP28 inh 31, OTUD3 inh 33, USP17 block 43
CC1CCCN(S(=O)(=O)c2cc3cc(F)ccc3oc2=O)C1 (stereo not drawn)	USP17 block 58
Cc1ccc(-n2nc(C)c3c2NC(=O)[C@@H](NC(=O)c2ccccc2)[C@@H]3c2ccc(F)cc2)cc1	USP28 inh 48
CCOCCCNc1ncnc2c1c(-c1ccccc1)cn2-c1ccc(F)cc1	none
CCOC(=O)N1CCC(NC(=O)C2CCCN(c3nc4ccccc4o3)C2)CC1 (stereo not drawn)	none
Nc1c(-c2ccccn2)nsc1C(=O)N1CCN(c2ccccc2F)CC1	none
CC(=O)c1ccc(N2CCN(C(=O)c3ccc(-c4noc(C)n4)cc3)CC2)cc1	none
Cc1ccc(N2CC(c3nc4ccccc4n3CCCOc3ccccc3)CC2=O)cc1 (stereo not drawn)	USP30 inh 56, USP17 block 60
COc1ccc2nc(N(CCCn3ccnc3)C(=O)c3ccc(Cl)s3)sc2c1	USP30 inh 50, USP17 block 42
Cc1c(C)n(-c2ccccc2)c2ncn(CC(=O)NCc3cccc(F)c3)c(=O)c12	USP30 inh 34
Cn1ccc2ccn(CC(=O)NCc3ccc(Cl)cc3)c(=O)c21	none
O=C(O)CC1(CC(=O)NCc2ccc(C(F)(F)F)cc2)CCCCC1	USP30 inh 32.0
Cc1nc(NC(=O)c2nnn(-c3ccc(F)cc3)n2)sc1C	USP17 block 40
Cn1c(C(=O)NCCc2ccc(S(N)(=O)=O)cc2)cc2sc(Cl)cc21	USP28 inh 41.5
O=C(CCn1c(=O)c2sccc2n(CC(=O)OCc2ccccc2)c1=O)NCc1ccc2c(c1)OCO2	USP30 inh 52.2, OTUD3 inh 34.9
Cc1ccccc1CNC(=O)C1CCN(C2=NS(=O)(=O)c3ccccc32)CC1	USP30 inh 32
Cc1ccc(-n2ccn3c(CCC(=O)NCc4ccc(F)cc4)nnc3c2=O)cc1C	none
O=C(CSc1nc2ccccc2[nH]1)Nc1ccc2c(c1)OCCO2	USP28 inh 46
Cc1cccc(NC(=O)CC2C(=O)N(C3CCCC3)c3nc4ccccc4n32)c1 (stereo not drawn)	none
O=C(COc1ccc(Cl)cc1)Nc1ccc(-c2cn3cccnc3n2)cc1	USP17 block 35
COc1ccc(C2CC(=O)N(Cc3ccc(F)cc3)C(=O)C2)cc1OC	USP17 block 47

Screens: PubChem, Buhrlage Lab, Dana-Farber Cancer Institute and Novartis Institutes for BioMedical Research (Cambridge, Mass)
